Anthrax LF prot: Bacillus anthracis LF protease inhibitors, primary screen, biochemical, multiplex microsphere, MLPCN library; 360,000 compounds, 0.12% hits; multiplex microsphere protease cleavage assay; Lethal factor (Bacillus anthracis), P15917; inhibition, % at 10 µM; AID 588501, 2011; also: plate controls were buffer without enzyme for full effect and enzyme alone for no effect
BoNT A protease: BoNT/A light chain protease inhibitors, primary screen, biochemical, flow cytometry, MLPCN library; Botulinum neurotoxin type A light chain protease (Clostridium botulinum A str. ATCC 3502); multiplex microsphere protease substrate cleavage; inhibition, % at 10 µM; 360,000 compounds, 0.17% hits; AID 588499, 2011; also: plate controls were buffer without enzyme for full effect and enzyme alone for no effect
BoNT-F LC inh: BoNT/F light chain protease inhibitors, primary screen, biochemical, flow cytometry, MLPCN library. Botulinum neurotoxin type F light chain protease (Clostridium botulinum). Multiplex microsphere protease cleavage assay. inhibition, % at 10 µM. 360,000 compounds, 0.22% hits; in the data active = inhibition above about 35%, passing the limit was not always enough; inconclusive = no clear call, values can overlap the other calls; also: plate controls were buffer without enzyme for full effect and enzyme alone for no effect
GDH-TPI inh: GDH-TPI coupling enzyme inhibitors, primary screen, artefact control for M. tuberculosis FBA inhibitor project, biochemical, absorbance, full deck | GDH-TPI coupled enzyme counterscreen, NADH absorbance | inhibition, % at 4.8 µM | 360,000 compounds, 1.2% hits; in the data active = inhibition above about 30%;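 also: 0% = DMSO wells and 100% = wells lacking the enzyme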
Autofluor counter: compound fluorescence in toxin protease inhibitor counterscreen; compound autofluorescence counterscreen, microsphere flow cytometry; hits give high values; fluorescence intensity (test concentration not listed); 360,000 compounds, 3.1% hits; in the data active = fluorescence intensity above about 16000; inconclusive = no clear call, values can overlap the other calls
Mtb FBA inh: Mtb FBA enzyme inhibitors, primary screen, biochemical, fluorescence, strain H37Rv; Fructose-bisphosphate aldolase (Mycobacterium tuberculosis (strain ATCC 25618 / H37Rv)), …; purified M. tuberculosis FBA, fluorescence read-out; inhibition, % at 1 µM; 360,000 compounds, 2.3% hits; AID 588726, 2011; in the data active = inhibition above about 27%;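 also: 0% = vehicle and 100% = reference inhibitor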
Target sequence (P9WQA3 whole entry, looked up): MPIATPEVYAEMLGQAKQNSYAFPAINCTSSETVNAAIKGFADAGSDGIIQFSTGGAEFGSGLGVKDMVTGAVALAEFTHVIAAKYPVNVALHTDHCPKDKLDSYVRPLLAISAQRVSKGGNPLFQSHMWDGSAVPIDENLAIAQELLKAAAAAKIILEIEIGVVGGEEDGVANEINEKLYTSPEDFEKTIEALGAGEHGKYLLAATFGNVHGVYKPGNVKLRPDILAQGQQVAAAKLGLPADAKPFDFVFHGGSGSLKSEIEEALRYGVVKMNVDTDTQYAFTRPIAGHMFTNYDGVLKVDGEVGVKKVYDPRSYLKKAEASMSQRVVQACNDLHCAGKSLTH
Numbers without * were called inactive; ? = inconclusive; + = active, no number. Sampled rows, rich in hits. Any-hit rate of the full collection: about 6.6%. Rule as the data show it, unless noted: active = inhibition above about 30%; inconclusive = no clear call, values can overlap the other calls; inactive = below that.

SMILES	Anthrax LF prot	BoNT A protease	BoNT-F LC inh	GDH-TPI inh	Autofluor counter	Mtb FBA inh
CCN1C(=O)/C(=C/c2ccc3c(c2)CCN3CCCCl)C(=O)NC1=S	-4	2	-9	10	9328	3
CCc1cc(/C(Cc2ccccn2)=N\Nc2ccccc2)c(O)cc1O	0	0	-2	9	4417	3
CC(=O)c1ccc(NS(=O)(=O)c2ccccc2)cc1	3	-2	-1	8	21657*	-2
COc1nccnc1NS(=O)(=O)c1ccc(N=Cc2c(C)[nH]n(-c3ccc(C)c(C)c3)c2=O)cc1	2	0	1	32*	10726	-1
O=C(O)c1ccc(Cl)c(S(=O)(=O)NCc2cccnc2)c1	-2	-1	0	4	3280	-3
CC(/C=C/c1ccco1)=N\NC(=O)c1cc(C)[nH]n1	-5	?	0	13	23188*	-2
O=C(O)CCNC(=O)/C(=C/C=C/c1ccccc1)NC(=O)c1ccccc1	2	0	-2	18	2480	-1
CCOc1ccc2nc(C)cc(Nc3cccc([N+](=O)[O-])c3)c2c1	-1	0	-8	10	2603	-2
O=C(NNC(=O)c1ccncc1)NC1CCCCC1	-5	0	-4	7	3290	0
COc1ccc(C(=O)NNC(=S)NC(=O)c2cccc([N+](=O)[O-])c2)cc1	10	1	?	35*	3528	0
COc1ccc2nc3oc(C(=O)Nc4ccc(OC)c(OC)c4)cc3cc2c1	0	0	-8	3	3658	18
COc1ccc(CCN2C(=O)c3cccc4cccc(c34)C2=O)cc1OC	-17	11	10	-2	17334*	3
CCOC(=O)c1cn2nc(-c3ccc(OCC)cc3)cc2nc1C1CCN(C(=O)OC(C)(C)C)CC1	-4	0	-3	-2	9697	-2
CC1CCCN(S(=O)(=O)c2ccc(NC(=O)c3cccc(-n4cnnn4)c3)cc2)C1 (stereo not drawn)	-2	1	0	8	20061*	1
CCC(=O)N(Cc1ccc(C)cc1)Cc1cc2cc3c(cc2[nH]c1=O)OCO3	-3	-2	-2	13	23631*	10
CCN1C(=O)[C@H]2[C@@H](c3ccc(C)cc3)N[C@]3(CCCN(Cc4ccc(Cl)cc4)C3=O)[C@H]2C1=O	-6	0	-4	-3	3902	0
COc1ccc(CCNC(=O)C2CCCN(Cc3nc(-c4ccccc4C)oc3C)C2)cc1OC (stereo not drawn)	-1	?	-7	-4	21174*	-2
Cc1cccn2cc(-c3ccc(S(=O)(=O)N4CCOCC4)cc3)nc12	1	0	-1	18	23299*	187*
CSc1nc(C)c(C(=O)C[n+]2ccc(C)cc2)cc1C#N	-3	0	1	8	4288	2
Nc1c(NCCCN2CCOCC2)c2ccccc2oc1=O	2	-4	-5	10	21802*	6
Cc1oc(-c2ccc(Cl)cc2)nc1CN1CCC(C(=O)NCc2cccnc2)CC1	-2	-2	-6	13	16967*	1
CCOC(=O)c1[nH]c(C)c(/C(O)=C2\C(=O)C(=O)N(CCN(C)C)C2c2cccc(OC)c2OC)c1C (stereo not drawn)	-4	3	3	7	18747*	-1
Cc1cc(=O)oc2c(C)c(OC(C)C(=O)NCC(O)c3ccccc3)ccc12 (stereo not drawn)	-1	-1	-3	9	5341	20
COc1ccc(-c2c(C)oc3ccc(C)cc23)cc1	-9	-2	-3	-11	23892*	-2
CCOC(=O)CSc1ncc(OC)c(=O)[nH]1	9	0	5	7	10007	1
SMILES	Anthrax LF prot	BoNT A protease	BoNT-F LC inh	GDH-TPI inh	Autofluor counter	Mtb FBA inh
CC(C)COC(=O)N1CCCC(c2cc(C(=O)Nc3ccccc3Cl)no2)C1 (stereo not drawn)	-4	0	1	5	3408	-3
COc1ccc(/C=N/NC(=O)c2cccnc2)c(C(=O)O)c1OC	-10	-2	-8	32*	4570	-2
O=C(Cc1cccc(F)c1)N1CCOCC1	-8	0	6	-5	3896	-1
CC(=O)OC[C@H]1O[C@@H](Oc2cc(O)cc3oc(-c4ccc(O)cc4)cc(=O)c23)[C@H](O[C@@H]2O[C@@H](C)[C@H](O)[C@@H](O)[C@H]2O)[C@@H](O)[C@@H]1O	14	1	1	33*	4050	13
CC(C)Oc1ccc(C(=O)Nc2ccc(S(=O)(=O)N3CCN(C)CC3)cc2)cc1	4	-2	-11	-1	3271	1
CC(C)n1c(NCc2cc(Cl)ccc2O)nc2ccccc21	-7	-1	-19	6	6473	-1
C=C(C)C(=O)Nc1cccc(C2=NOC3(C2)C[C@H](C(N)=O)N(C(=O)COc2ccc(Cl)cc2)C3)c1 (stereo partly drawn)	-2	0	-4	6	4014	0
COc1ccc(OC)c(NC2c3ncccc3C(=O)N2Cc2ccco2)c1 (stereo not drawn)	-5	-2	-10	6	16912*	2
O=C(Nc1ccc(F)cc1)NC1(C(=O)NCc2ccco2)CCCCC1	-6	0	-2	13	16458*	3
COc1ccc(CN(C(=O)Cc2c[nH]c3ccccc23)C(C(=O)NC2CCCCC2)c2ccc(C)o2)cc1 (stereo not drawn)	-6	-6	-9	10	27158*	0
COC(=O)c1c2[n+](cc3cc(OC)c(OC)cc13)CCc1cc(OC)c(OC)cc1-2	6	0	-2	43*	6103	0
Cc1nn(CCOc2ccccc2)c(=O)n1-c1ccccc1	-4	0	-1	1	22975*	-1
Cc1noc(C)c1C(=O)Nc1cccc(S(=O)(=O)N2CCOCC2)c1	-7	0	5	5	3814	-2
C=CCOc1ccccc1/C=c1\sc2nc(=O)c(C)nn2c1=O	3	1	4	6	23330*	-1
Cc1cccc(S(=O)(=O)Nc2nc3ccccc3nc2NCC2CCCO2)c1 (stereo not drawn)	-1	0	0	33*	3161	4
O=C(CSc1nnc(-c2ccc(O)cc2)n1Cc1ccco1)N1CCc2ccccc2C1	-2	0	-3	4	16322*	1
COc1ccc(C(=O)N2CCC(C)(C(=O)NS(=O)(=O)C3CC3)C2)c(OC)c1 (stereo not drawn)	-5	-1	-14	-5	4019	-1
O=C(O)c1ccccc1CSc1nnc2c(n1)[nH]c1ccccc12	-4	0	4	16	4073	3
COc1ccc(NC2CCCN(C(=O)CCN3CCOCC3)C2)cc1 (stereo not drawn)	-2	-1	-4	-3	5361	1
COc1ccccc1-n1cnc2cc(NCc3ccccn3)ccc21	-6	2	-1	-5	22276*	3
COc1ccccc1NC(=O)/C(C#N)=C/c1ccc(OCCN2CCOCC2)c(OC)c1	1	0	9	0	5337	2
CNC(=O)c1ccsc1NC(=O)c1coc2ccccc2c1=O	-2	0	-3	11	5290	-4
